Bioassay records (PubChem BioAssay)
A3A deaminase = APOBEC3A ssDNA deaminase inhibitors, primary screen, selectivity assay for APOBEC3G inhibitor project, biochemical, FAM/TAMRA oligo cleavage fluorescence | DNA dC->dU-editing enzyme APOBEC-3A (Homo sapiens), P31941 | recombinant A3A, FAM/TAMRA ssDNA deamination fluorescence | inhibition, % at 20 µM | 330,000 tested, 0.41% active;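 active means at least 40% inhibition at 20 µM here, with at most 30% in a related deaminase screen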;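 further: plate controls were A3A with DMSO for no effect and wells lacking A3A enzyme for full effect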
Target sequence (P31941 whole entry, looked up): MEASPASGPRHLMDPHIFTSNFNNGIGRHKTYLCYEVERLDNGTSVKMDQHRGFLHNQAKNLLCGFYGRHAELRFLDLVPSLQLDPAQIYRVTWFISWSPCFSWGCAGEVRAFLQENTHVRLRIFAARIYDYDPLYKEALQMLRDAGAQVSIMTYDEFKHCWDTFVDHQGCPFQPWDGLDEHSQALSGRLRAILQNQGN
rCAG RNA binder = binders of r(CAG) RNA repeats, primary screen, biochemical, fluorescence; 370,000 tested, 1.3% active; r(CAG) RNA repeat, TO-PRO-1 dye displacement fluorescence; AID 651821, 2012; inhibition, % at 3 µM;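 active means inhibition above the plate cutoff, the mean of all test compounds on that plate plus 3 SD, cut at about 35% in these data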;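 further: 0% = DMSO alone and 100% = 100 µM mitoxantrone as full dye displacement; higher means more dye released from RNA so lower well fluorescence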
APOBEC3G inh = APOBEC3G DNA deaminase inhibitors, primary screen, biochemical, fluorescence, single-stranded DNA substrate, uHTS. inhibition, % at 20 µM. recombinant A3G, ssDNA deamination FAM/TAMRA fluorescence. AID 493012, 2011. 330,000 tested, 0.28% active;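 active means inhibition of at least 40% at 20 µM, with no more than 30% in the related APOBEC3A deaminase screen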;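 further: plate controls were DMSO wells with A3G for no effect and wells lacking A3G enzyme for full effect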
ALR inh = inhibitors of human ALR sulfhydryl oxidase, primary screen, biochemical, H2O2 detection, HRP-luminol luminescence, single point. AID 485317, 2010. 290,000 tested, 3.8% active. FAD-linked sulfhydryl oxidase ALR (Homo sapiens), P55789. purified ALR, DTT oxidation. inhibition, % (test concentration not listed);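 active means mean replicate inhibition above about 79%, with every replicate also reaching it, limit read from the data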
Target sequence (P55789 whole entry, looked up): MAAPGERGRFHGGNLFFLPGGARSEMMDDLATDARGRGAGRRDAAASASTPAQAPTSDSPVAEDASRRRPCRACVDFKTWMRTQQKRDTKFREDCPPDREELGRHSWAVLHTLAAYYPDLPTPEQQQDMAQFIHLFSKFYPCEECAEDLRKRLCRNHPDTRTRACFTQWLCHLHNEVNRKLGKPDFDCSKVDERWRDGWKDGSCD
PHOSPHO1 block = PubChem AID 1565; recombinant PHOSPHO1, absorbance phosphatase assay; Phosphoethanolamine/phosphocholine phosphatase (Homo sapiens), Q8TCT1; 290,000 tested, 1.1% active; inhibition, % at 13.3 µM; in the data active means inhibition above about 60%
Target sequence (Q8TCT1 whole entry, looked up): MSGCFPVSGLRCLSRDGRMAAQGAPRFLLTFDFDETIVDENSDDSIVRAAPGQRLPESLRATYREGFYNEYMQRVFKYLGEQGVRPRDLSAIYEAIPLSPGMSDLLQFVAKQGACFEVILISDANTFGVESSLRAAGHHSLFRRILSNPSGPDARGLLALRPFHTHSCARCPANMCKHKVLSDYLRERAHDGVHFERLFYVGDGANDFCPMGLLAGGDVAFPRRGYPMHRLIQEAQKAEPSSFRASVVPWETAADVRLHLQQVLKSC
aDG glyco act = activators of alpha-DG glycosylation, primary screen, uHTS, Pro5-aDG cells, AlphaScreen. alpha-DG glycosylation AlphaScreen (IIH6); 0% Pro5, 100% B10-LARGE cell signal. activation, % at 10 µM. 360,000 tested, 0.22% active;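 active means activation of at least 8% versus controls, or a plate z-score of at least 8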;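 further: Pro5 are CHO cells carrying HIG-tagged alpha-DG that lacks glycosylation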
An asterisk follows results filed as active; ? = inconclusive; nt = no result shown. Sampled rows, rich in hits. Any-hit rate of the full collection: about 5.4%.

SMILES | A3A deaminase | rCAG RNA binder | APOBEC3G inh | ALR inh | PHOSPHO1 block | aDG glyco act
COc1ccccc1CCn1cnc(-c2ccc(Cl)cc2)c1CC(C)C | nt | -0.4 | nt | nt | nt | nt
CC(=O)c1cc(-c2csc(C=O)c2)c(=O)n2c1CCC2 | nt | 2.8 | nt | nt | nt | nt
Cc1c(C(=O)NCc2cccnc2)sc2nc(-c3ccccc3)cn12 | -2.5 | 9.2 | -8.8 | 90.0* | 30.6 | 0.5
CC(C)CNC(=S)NNC(=O)c1csc2c1CCC(C)C2 (configuration not stated) | -0.2 | 4.9 | -3.1 | 7.3 | 83.5* | 0.6
NC(=O)c1ncn([C@@H]2O[C@H](C(=O)N[C@H](Cc3c[nH]c4ccccc34)C(=O)NCC(=O)N3CCCCC3)[C@@H](O)[C@H]2O)n1 | nt | 2.6 | nt | nt | nt | nt
Cc1cc(C(=O)NCCc2ccc(Cl)cc2)no1 | -1.1 | -4.3 | -4.8 | 1.2 | 34.9 | -0.2
COc1ccccc1NC(=S)NNC(=O)c1cc(C)nn1C | -1.3 | 4.6 | -0.5 | ? | 67.3* | 0.1
CCOC(=O)c1ccc(NC(=O)C(C)Sc2nc(O)c(-c3ccccc3)c(=O)[nH]2)cc1 (configuration not stated) | 6.6 | 13.0 | 3.6 | 98.6* | 27.4 | 0.0
c1ccc(-c2cnnc(SCc3cn4cccnc4n3)n2)cc1 | 7.0 | 0.7 | -1.0 | 18.9 | 75.9* | -0.2
COc1ccc(C(=O)c2[nH]c(N)c(C(=O)c3c[nH]c4ccccc34)c2-c2ccc(F)c(OC)c2)cc1 | nt | 10.6 | nt | nt | nt | nt
COC(=O)[C@]12C[C@H](CC(=O)N3CCCC3)C(=O)N(Cc3ccc(Cl)cc3Cl)C1=C[C@H](C(C)(C)C)O[C@@H]2C | nt | 1.4 | nt | nt | nt | nt
COC(=O)C1=C(C)N(C)C(=NCc2ccc(OC)cc2)NC1c1ccc(F)cc1 (configuration not stated) | nt | 6.5 | nt | nt | nt | nt
O=C(CSc1nnc(-c2cccnc2)n1C1CCCCC1)N1CCCC1 | nt | 6.2 | nt | nt | nt | nt
CCOC(=O)CCCNC(=O)OC1CCC12CCC(c1ccccc1)CC2 (configuration not stated) | nt | 1.4 | nt | nt | nt | nt
Cc1ccc(Cn2c(=N)n(CC(=O)c3ccccc3)c3ccccc32)cc1 | -3.0 | 12.9 | -6.8 | -26.1 | 45.5 | 11.9*
Nc1[nH]c(C(=O)c2ccc(Br)cc2)c(-c2ccc(Br)cc2)c1C(=O)NCc1cccc2ccccc12 | nt | 10.1 | nt | nt | nt | nt
CCN1CCN(C(=O)CS(=O)(=O)Cc2nc(-c3cccc(OC)c3)oc2C)CC1 | 1.2 | -4.6 | 4.3 | 98.8* | 7.9 | 0.0
CCOc1ccc2oc(C(=O)NNC(=O)c3ccccc3O)c(C)c2c1 | 2.6 | 29.8 | -7.0 | nt | nt | 0.7
CCOC(=O)N1CCN(C(=O)CSc2nnc(Cc3cccn3C)n2CCc2ccccc2)CC1 | 1.7 | 2.5 | -5.8 | 6.6 | 62.2* | 1.2
CN(C)c1ccc(C(=O)NC2CCCCN(Cc3ccc(Cl)cc3)C2=O)cc1 (configuration not stated) | nt | 2.4 | nt | nt | nt | nt
CC(=O)Nc1cccc(NC(=O)CSc2nc(=O)n(Cc3ccccn3)c3c2CCC3)c1 | -5.9 | -3.3 | -11.9 | 98.4* | nt | -0.2
Cn1c(N)cc(=O)n(Cc2ccccc2)c1=O | -4.9 | -0.8 | -9.8 | 99.0* | -1.2 | 0.0
O=C(NCc1ccccc1)[C@H]1CCCN1C(=O)[C@H]1CCCN1C(=O)c1ccc(OC(F)(F)F)cc1 | nt | -2.1 | nt | nt | nt | nt
Cc1c(NC(=S)N/C(=N/S(=O)(=O)c2ccc(Cl)cc2)c2ccccc2)c(=O)n(-c2ccccc2)n1C | 0.3 | -4.2 | -5.3 | -0.2 | 82.7* | -0.2
COC(=O)c1cc2c([nH]c1=O)CCCC2=O | nt | 3.4 | nt | nt | nt | 0.1
SMILES | A3A deaminase | rCAG RNA binder | APOBEC3G inh | ALR inh | PHOSPHO1 block | aDG glyco act
O=C(CCN1CCN(c2ccccc2)CC1)c1ccc(Br)cc1 | 1.3 | -8.0 | 3.3 | 69.7 | 24.2 | 0.5
O=C(O)c1ccccc1CSc1nc2ccccc2o1 | 0.2 | 3.9 | -1.4 | 35.6 | 75.2* | -0.1
O=C(CC(Nc1ccccc1Cl)C(=O)O)c1ccccc1 (configuration not stated) | 3.2 | -1.2 | 4.0 | 97.5* | 11.9 | 0.2
CCOC(=O)N1CCC(Nc2c(NCCCN(CC)c3cccc(C)c3)c(=O)c2=O)CC1 | -2.4 | 1.5 | -7.7 | 98.9* | -1.3 | -0.3
C=CCCC(=O)NC1CC(C)(C)Cc2c1cnn2-c1ccc(OC)cc1 (configuration not stated) | -0.5 | -3.9 | -5.7 | -0.6 | 40.3 | 0.2
COc1ccc(S(=O)(=O)N(C)C)cc1NC(=O)c1ccc2c(c1)NC(=O)C(C)S2 (configuration not stated) | -2.0 | 2.6 | -9.6 | 1.3 | nt | -0.2
C=CCn1c(COc2ccccc2F)nnc1SCC(=O)NC(=O)NCc1ccco1 | 24.5 | -2.9 | 16.9 | 4.1 | 81.4* | -0.1
O=C(Cc1cccs1)NC1CCCCN(Cc2cccc(Cl)c2)C1=O (configuration not stated) | nt | 2.0 | nt | nt | nt | nt
Cc1ccc(C(=O)N/C(=C\c2ccccc2F)c2nc(=S)[nH][nH]2)cc1 | -1.0 | 7.9 | -4.9 | 98.3* | -10.4 | 0.0
N#Cc1c2n(c(=S)n(-c3ccc(F)cc3)c1=O)CCCCC2 | -3.3 | -1.1 | -4.2 | -5.6 | 37.9 | 0.2
CC(C)(C)c1ccc(-c2nnc3n2N=C(c2ccc(Cl)cc2)CS3)cc1 | nt | 2.9 | nt | nt | nt | nt
NC(=O)COc1ccccc1C(=O)O | -6.4 | 1.8 | -5.5 | 87.4* | 37.3 | -0.1
CC(=O)N1CCN(S(=O)(=O)c2ccc3c(c2)oc(=O)n3C)CC1 | nt | 3.6 | nt | nt | nt | nt
CC(c1c[nH]c2ccccc12)c1c[nH]c2ccc(Br)cc12 (configuration not stated) | nt | 11.6 | nt | nt | nt | nt
COCCCNC(=O)/C=C/c1ccc(Cl)cc1Cl | -4.0 | -2.7 | -8.8 | -12.3 | -13.6 | 0.1
COc1ccc(CNC(=S)N/N=C/c2ccc(OC)c(OC)c2)cc1 | -3.2 | -0.6 | -4.5 | 6.3 | 50.9 | -0.2
O=C(CN1C(=O)N/C(=C\c2ccccc2OCc2ccc(C(=O)O)cc2)C1=O)Nc1ccccc1F | -3.3 | 46.9* | -10.2 | nt | 34.8 | 0.0
Nc1nc(F)nc2c1ncn2[C@@H]1O[C@H](COP(=O)(O)O)[C@@H](O)[C@@H]1O | nt | 3.1 | nt | nt | nt | nt
O=C(CSc1nnc(-c2ccc(O)cc2)n1Cc1ccco1)c1ccccc1 | 2.1 | -0.5 | -5.2 | 94.0* | 49.2 | 0.1
COC(=O)C12C=C3CC(c4ccc(C(F)(F)F)cc4)=C3C(=O)N1Cc1[nH]c3ccccc3c1C2 (configuration not stated) | nt | 13.2 | nt | nt | nt | nt
O=c1n(Cc2ccccc2)c(O)c2n1Cc1ccccc1N=C2c1ccc(C(F)(F)F)cc1 | nt | 3.7 | nt | nt | nt | -0.1
NC(=O)c1ccc(NC(=O)CSc2nnc(-c3cccnc3)n2Cc2ccco2)cc1 | 0.6 | 1.1 | -5.2 | 97.0* | 26.6 | -0.1
O[C@H](COc1cccc(C(F)(F)F)c1)CN1CCC(C(O)(c2ccccc2)c2ccccc2)CC1 | nt | -2.5 | nt | nt | nt | nt
